High-throughput results from PubChem BioAssay.
FBW7 activator = FBW7 E3 ligase activators, primary screen, biochemical, AlphaScreen, human | F-box/WD repeat-containing protein 7 (Homo sapiens), Q969H0 | AlphaScreen FBW7–phospho-cyclin E peptide binding, activator screen | normalized activity (activation), % at 26.1 µM | 0.13% of 650,000 active | AID 1259310, 2017; in the data active means normalized activity above about 1.9%;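 further: purified mutant Fbw7 with reduced substrate affinity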
TEAD-YAP inh = TEAD-YAP interaction inhibition, primary screen, TEAD-YAP interaction inhibitor project, luminescence, HEK-TIYL cells. AID 1259422, 2018. 1.4% of 640,000 active. inhibition, % at 9.12 µM. TEAD-Gal4/YAP UAS-luciferase luminescence; in the data active means inhibition above about 32%;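 further: 0% = median of test compound wells and 100% = reference inhibitor wells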
GPR151 ag = activators of human GPR151, primary screen, cell-based, PathHunter beta-arrestin, luminescence | activation, % at 11.2 µM | 1% of 650,000 active | G-protein coupled receptor 151 (Homo sapiens), Q8TDV0 | PathHunter beta-arrestin GPR151 cells | AID 1508602, 2020; in the data active means activation above about 4.9%;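 further: 0% = median of compound wells and 100% = cells with positive control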
MITF inh = MITF inhibitors, primary screen, biochemical, AlphaScreen, human | Microphthalmia-associated transcription factor (Homo sapiens), O75030 | AlphaScreen MITF homodimerization, bead proximity signal | 0.91% of 650,000 active | inhibition, % at 2.6 µM; in the data active means inhibition above about 50%;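 further: 0% = vehicle wells with protein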
Target sequence (O75030 whole entry, looked up): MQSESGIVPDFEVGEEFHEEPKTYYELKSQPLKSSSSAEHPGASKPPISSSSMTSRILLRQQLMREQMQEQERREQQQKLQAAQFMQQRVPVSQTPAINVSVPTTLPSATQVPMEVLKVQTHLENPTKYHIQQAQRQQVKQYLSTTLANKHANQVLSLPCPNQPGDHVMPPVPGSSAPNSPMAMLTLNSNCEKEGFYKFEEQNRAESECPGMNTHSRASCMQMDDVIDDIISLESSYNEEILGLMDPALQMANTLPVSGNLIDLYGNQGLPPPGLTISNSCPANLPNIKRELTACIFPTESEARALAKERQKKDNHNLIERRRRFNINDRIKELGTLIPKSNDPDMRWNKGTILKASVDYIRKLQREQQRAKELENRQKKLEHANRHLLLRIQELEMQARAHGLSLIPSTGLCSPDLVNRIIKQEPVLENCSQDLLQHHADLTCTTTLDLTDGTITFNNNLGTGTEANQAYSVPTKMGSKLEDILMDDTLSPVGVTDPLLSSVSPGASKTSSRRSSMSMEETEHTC
GPR151 confirm = GPR151 activators, triplicate retest, confirmation, cell-based, PathHunter beta-arrestin, luminescence | activation, % at 11.2 µM | AID 1508609, 2020 | 6,700 tested, under 10 active | GPR151 PathHunter beta-arrestin cells, 90 min; % of EA-reagent control over plate median | shares compounds with GPR151 ag;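 active means mean percent activation across replicates above the confirmation screen cutoff of 4.91%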
GPR119 counter = GPR119 activators in beta-arrestin cells, counter-screen for GPR151 activator project, cell-based, PathHunter beta-arrestin, luminescence, triplicate; 0.3% of 6,700 active; activation, % at 11.2 µM; AID 1508611, 2020; shares compounds with GPR151 ag; 90 min; 0 = compound-well median, 100 = enzyme-acceptor control;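 active means mean percent activation in the counterscreen above 29.09%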;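 further: counterscreen on off-target GPR119 to flag nonselective hits from the GPR151 activator screen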
* = called active by the depositor. In the library only some 3.5% were active in any assay of this set; here they are far more common.

Screening Cc1cccc(C)c1NC(=O)C(=O)NCCc1ccc(F)cc1 returned FBW7 activator 0, TEAD-YAP inh -6, GPR151 ag 6.4*, MITF inh -7, GPR151 confirm 0 and GPR119 counter -5.
Cc1ccc(N2C(=O)N(CC(=O)Nc3ccccc3C(F)(F)F)C(=O)C2C)cc1 (stereo not given) was read as FBW7 activator 0, TEAD-YAP inh -4, GPR151 ag 2 and MITF inh -3.
`CC(=O)Nc1ccc(Nc2nc(-c3ccc(C(=O)NC4CC4)cc3)nc3nc[nH]c23)cc1` gave FBW7 activator 0, TEAD-YAP inh -7, GPR151 ag 7.8*, MITF inh -2, GPR151 confirm 2 and GPR119 counter -11.
For O=S(=O)(/N=C(\Nc1nccs1)c1ccccc1)c1cccs1 the results were FBW7 activator 0, TEAD-YAP inh -7, GPR151 ag -3 and MITF inh 25.
For CCOc1ccc(NC(=O)Cn2c(-n3nc(C)cc3C)nc(C)cc2=O)cc1 the results were FBW7 activator 0, TEAD-YAP inh 14, GPR151 ag 9.1*, MITF inh 10, GPR151 confirm 1 and GPR119 counter 7.
`COc1ccc(CNC(=O)c2ccc(NS(C)(=O)=O)cc2)cc1` gave FBW7 activator 0, TEAD-YAP inh 4, GPR151 ag 4.9*, MITF inh -2, GPR151 confirm 1 and GPR119 counter 12.
For Cc1ccc2occ(C(=O)c3ccccc3Cl)c(=O)c2c1 the results were FBW7 activator 0, TEAD-YAP inh 11, GPR151 ag 7.7*, MITF inh 10, GPR151 confirm 1 and GPR119 counter -6.
COc1ccccc1/C=N/N=C1/NC(=O)C(CC(=O)Nc2cccc(C(C)=O)c2)S1 (stereo not given) was read as FBW7 activator 0, TEAD-YAP inh -6, GPR151 ag 12*, MITF inh -5, GPR151 confirm 1 and GPR119 counter 20.
For Cc1noc(C)c1-c1nc(NCCOc2ccccc2)c2ncn(C3CCCCC3)c2n1 the results were FBW7 activator 0, TEAD-YAP inh 2, GPR151 ag -1 and MITF inh -3.
Screening C#CCCCO/N=C1\C[C@@H](O)[C@@H](O)[C@@H]2[C@@H]3C(=O)N([C@@H](C)c4ccccc4)C(=O)[C@@H]3CC[C@H]12 returned FBW7 activator 0, GPR151 ag 9.5*, MITF inh 14, GPR151 confirm 1 and GPR119 counter 6.
Screening CCOC(=O)CSc1nc2cc(C(=O)NC3CCCCC3)ccc2c(=O)n1CCc1ccccc1 returned FBW7 activator 0, TEAD-YAP inh 13, GPR151 ag 5.1*, MITF inh 17, GPR151 confirm 0 and GPR119 counter -1.
`N#Cc1ccc(C(=O)NCc2nc(-c3ccncc3)n[nH]2)cc1` gave FBW7 activator 0, TEAD-YAP inh 8, GPR151 ag 5.3*, MITF inh 15, GPR151 confirm 0 and GPR119 counter -1.
`COc1ccc(-c2nnc3ccc(SCC(=O)Nc4cccc(C)c4)nn23)cc1` gave FBW7 activator 0, TEAD-YAP inh -8, GPR151 ag 0 and MITF inh 7.
CCCN1C(=O)c2ccc(C(=O)NC3=NCCS3)cc2C1=O was read as FBW7 activator 0, TEAD-YAP inh -11, GPR151 ag 9.5*, MITF inh 1, GPR151 confirm -1 and GPR119 counter -4.
`Cn1c(N/N=C\c2cccs2)cc(=O)n(C)c1=O` gave FBW7 activator 0, TEAD-YAP inh 0, GPR151 ag 6.6*, MITF inh 7, GPR151 confirm 0 and GPR119 counter -1.
`O=[N+]([O-])c1ccc(C(O)CNCCCN2CCOCC2)cc1` (stereo not given) gave FBW7 activator 0, TEAD-YAP inh 12, GPR151 ag 7.0*, MITF inh -1, GPR151 confirm -1 and GPR119 counter -11.
Cc1nc(CC(=O)N2CCC(C(Cc3ccccc3)N(C)C(=O)c3ccccn3)CC2)n[nH]1 (stereo not given) was read as FBW7 activator 0, TEAD-YAP inh -5, GPR151 ag 0 and MITF inh 1.
O=C(O)c1ccc(N2C(=O)c3cccnc3C2=O)cc1 was read as FBW7 activator -1, TEAD-YAP inh 8, GPR151 ag 0 and MITF inh 40.
For O=C(O)CNCCC(O)c1ccccc1 (stereo not given) the results were FBW7 activator 0, TEAD-YAP inh -4, GPR151 ag 1 and MITF inh 35.
CC(C)n1c(-c2cccs2)nc2c(NCCCN3CCCC3=O)ncnc21 was read as FBW7 activator 0, TEAD-YAP inh 3, GPR151 ag 1 and MITF inh 35.
`COc1nc2ccc(Br)cc2cc1[C@@H](c1ccccc1)[C@@](O)(CCN(C)C)c1cccc2ccccc12` gave GPR151 ag 7.5*, GPR151 confirm 0 and GPR119 counter 2.
